Screening data (PubChem BioAssay)
The full list was thinned out, with hits kept by preference.
12-hLO inh: qHTS Assay for Inhibitors of 12-hLO (12-human lipoxygenase). Polyunsaturated fatty acid lipoxygenase ALOX12 (Homo sapiens), P18054. purified 12-hLO, xylenol orange hydroperoxide absorbance. 150,000 tested, 0.12% active. Potency, µM (titrated, usually from 57.1 µM), without a hit: top-dose activity change, negative = inhibition, usual class: inhibitors; also: nearly all actives have a fitted effect of over 55% in size
Target sequence (P18054 whole entry, looked up): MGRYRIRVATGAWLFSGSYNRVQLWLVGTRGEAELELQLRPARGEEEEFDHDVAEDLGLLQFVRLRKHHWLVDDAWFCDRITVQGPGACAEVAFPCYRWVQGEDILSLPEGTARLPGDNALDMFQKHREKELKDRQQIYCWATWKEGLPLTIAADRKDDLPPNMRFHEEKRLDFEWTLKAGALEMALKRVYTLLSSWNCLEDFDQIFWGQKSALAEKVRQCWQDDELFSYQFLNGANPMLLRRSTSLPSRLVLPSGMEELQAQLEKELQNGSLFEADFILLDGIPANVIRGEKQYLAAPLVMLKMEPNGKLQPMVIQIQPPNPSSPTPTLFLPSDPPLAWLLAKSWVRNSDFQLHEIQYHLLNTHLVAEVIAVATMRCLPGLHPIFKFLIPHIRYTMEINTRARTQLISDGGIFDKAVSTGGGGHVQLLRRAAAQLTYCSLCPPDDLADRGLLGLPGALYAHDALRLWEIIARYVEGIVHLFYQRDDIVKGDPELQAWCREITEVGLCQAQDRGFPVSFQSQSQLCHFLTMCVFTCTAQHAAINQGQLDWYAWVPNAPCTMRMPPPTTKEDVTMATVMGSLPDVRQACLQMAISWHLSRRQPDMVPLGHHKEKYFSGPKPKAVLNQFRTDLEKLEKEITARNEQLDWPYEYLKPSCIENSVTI
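150 nM 12hLO, 25 mM Hepes pH 7.0 + 0.01% Triton X-100; cpd preinc 15 min RT; 40 uM arachidonic acid, 30 min RT; Fe-XO 30 min; A573/A405 ratio as read-out.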
15-hLO-2 inh: qHTS Assay for Inhibitors of 15-hLO-2 (15-human lipoxygenase 2) | Polyunsaturated fatty acid lipoxygenase ALOX15B (Homo sapiens), O15296 | purified 15hLO-2, xylenol orange hydroperoxide absorbance | Potency, µM (doses to about 57.1 µM), inactives show at the highest dose activity change, negative = inhibition, hits mostly inhibitors | 110,000 tested, 0.56% active; also: nearly all actives have a fitted effect of over 60% in size
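Purified human 15hLO-2 (50 nM final) preincubated with compounds 15 min at room temperature in 25 mM Hepes pH 7.5, 0.01% Triton X-100, then 45 uM arachidonic acid added for 90 min; hydroperoxide detected via ferrous/xylenol orange, 573/405 nm absorbance ratio.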
Numbers without * were called inactive; ? = inconclusive; / = not tested or not shown; [ ] = dose if it differs, or a comment. Calls follow the shape of the dose curve; as a rule, active = well fitted curve in the direction sought with a large enough effect; inconclusive = small, poorly fitted or top-dose-only effect, or another doubt; inactive = no such curve, though single readings can be large; an effect the other way counts as inactive or inconclusive. % is scaled to controls: 0 for no effect and ±100 for the full control effect; potency is read from the fitted curve at half-maximal effect.

SMILES	12-hLO inh	15-hLO-2 inh
O=S(=O)(O)c1ccc(N=Nc2ccc3c(S(=O)(=O)O)cccc3c2O)c2ccccc12	1%[11.4 µM]	-3%[11.4 µM]
Cn1cccc1/C=N/n1c(-c2ccccc2)n[nH]c1=S	0%	-13%
O=C(O)c1ccc2cc(-c3ccc(O)c(C45CC6CC(CC(C6)C4)C5)c3)ccc2c1	?	7.9µM*
O=C(c1ccc(Cc2nc3ccccc3[nH]2)cc1)N1CCCCC1	-1%	/
CC(C)(C)OC(=O)[C@H]([C@@H]1N[C@@H](C(=O)O)C(C)(C)S1)N1C(=O)c2ccccc2C1=O	-1%[11.4 µM]	-5%[11.4 µM]
S=C(NCCCc1ccccc1)Nc1ccc(Cl)cc1	-20%	/
CC(C)n1c(=S)[nH]c2c1c(=O)[nH]c(=O)n2C	?	13µM*
O=C(O)CN(CCN(CC(=O)O)CC(=O)O)CC(=O)O.[Cu]	1%[11.4 µM]	-13%[11.4 µM]
COc1ccc(-c2nc3c(c4c2C[C@H](c2ccccc2)OC4)CN(S(=O)(=O)c2ccc(C#N)cc2)CC3)c(C)c1	-2%[11.4 µM]	/
O=C(O)c1ccc(NS(=O)(=O)c2cccc3ccccc23)cc1	2%	/
COC(=O)C1=C(C(=O)OC)[C@@H]2N(C)c3ccccc3[C@@]23C[C@@H](C(=O)OC)N(S(=O)(=O)c2ccc(C#N)cc2)C3=N1	-2%[11.4 µM]	/
COc1ccc(N(C(=O)C(C)C)S(=O)(=O)c2ccc(Cl)cc2)cc1	-13%	6%
COc1cc(NC(=S)NCCC(c2ccccc2)c2ccccc2)c(OC)cc1Cl	22µM*	/
C=Cc1c(C)c2cc3[nH]c(cc4nc(cc5nc(cc1[nH]2)C(C)=C5CCC(=O)O)C(CCC(=O)O)=C4C)c(C)c3C=C	-27%	20µM*
ICCc1ccccc1	?	-7%
CCOC(=O)C1=C(Cc2ccc(Cl)cc2)C(=O)c2ccccc2C1=O	?	10µM*
CC(=NC1CCCCC1)C1=C(O)c2ccccc2C1=O	-10%	16µM*
COc1ccc(S(=O)(=O)N(C(C)=O)c2ccc3oc(=O)sc3c2)cc1	8.9µM*	-23%
CSc1nncc(/C(C)=N\Nc2ccccc2)n1	-22%	?
CC1=NOC(=O)/C1=C\c1ccc(-c2cc(Cl)ccc2Cl)o1	-5%	2µM*
CC1=C(CCC(=O)O)c2cc3nc(cc4[nH]c(cc5[nH]c(cc1n2)c(C)c5C(C)O)c(C)c4C(C)O)C(C)=C3CCC(=O)O (stereo not given)	-6%	-20%
Nc1c(N=Nc2ccc(-c3ccc(N=Nc4cc(S(=O)(=O)O)c5ccccc5c4N)cc3)cc2)cc(S(=O)(=O)O)c2ccccc12	?	3.2µM*
COc1cc(C(=O)O)ccc1O	0%	/
Cc1ccc(N=Nc2c(O)c(S(=O)(=O)O)cc3cc(S(=O)(=O)O)ccc23)c(C)c1	-7%[11.4 µM]	-13%[11.4 µM]
NC[C@@H]1O[C@@H](O[C@H]2[C@@H](O)[C@H](O[C@@H]3[C@H](O)[C@H](N)C[C@H](N)[C@H]3O[C@@H]3O[C@@H](CO)[C@H](O)[C@H](O)[C@@H]3N)O[C@H]2CO)[C@H](N)[C@H](O)[C@@H]1O	3%	2%
SMILES	12-hLO inh	15-hLO-2 inh
Cc1ccccc1-n1c(C)cc(/C=N/NC(=O)c2ccncc2)c1C	-4%	0%
Cn1cccc1/C=N/n1c(-c2ccc(C(C)(C)C)cc2)n[nH]c1=S	?	10µM*
CSc1nncc(/C(C)=N\Nc2cccc(C)c2)n1	-13%	3.2µM*
O=c1[nH]c2[nH]c(=S)[nH]c(=S)c2[nH]1	-13%[11.4 µM]	12%[11.4 µM]
Cc1cccc(OCC(=O)NC(=S)N2CCCc3ccccc32)c1	-3%	20µM*
COC(=O)C1=C(C(=O)OC)[C@@H]2N(Cc3ccccc3)c3ccccc3[C@@]23C[C@@H](C(=O)OC)N(C(=O)c2ccco2)C3=N1	-2%[11.4 µM]	/
N#C/C(=C\c1ccc(O)c(O)c1)C(=O)c1ccc(O)c(O)c1	?	-29%
COc1ccccc1NS(=O)(=O)c1cc(C(=O)O)ccc1F	0%	/
O=S(=O)(O)c1ccc(N=Nc2ccccc2)cc1	2%[11.4 µM]	3%[11.4 µM]
N#C/C(=C\c1c[nH]c2ccccc12)C(=O)c1ccc(O)c(O)c1	4µM*	-29%
COc1cc(NC(=S)NCc2ccc(S(N)(=O)=O)cc2)c(OC)cc1Cl	-3%	/
CC(C)(C)Nc1oc(-c2ccccc2)nc1-c1cccc2ccccc12	-1%	/
C[C@@]12C=Cc3occc3C1CC[C@@]13C[C@@H](CCC12)[C@@](O)(CO)C3 (stereo not given in full)	-5%[0.00818 µM]	3%[0.0915 µM]
CCCCC/C=C\C/C=C\CCCCCCCCCC(=O)NC(C)C(=O)O (stereo not given)	5%	/
O=C1NC(=O)C(c2cn(-c3ccccc3)nc2-c2ccc(F)cc2)N1 (stereo not given)	-1%	1%
COc1cccc(Cn2c(=O)c(-c3ccc(Cl)cc3)nc3cncnc32)c1	/	9%
CCCCn1c(=O)c2[nH]c(C34CC5CC(CC3C5)C4)nc2n(CCCO)c1=O	-3%[0.00818 µM]	-7%[0.0915 µM]
Nc1ccc(N=Nc2ccc(-c3ccc(O)cc3)cc2)c2ccc(S(=O)(=O)O)cc12	-7%[11.4 µM]	2.5µM*
CC1=NOC(=O)/C1=C/c1ccc(N(C)C)cc1	-3%	-12%
CCOC(=O)C1=C(C)N=C2c3ccccc3C(=O)C2C1c1ccc(Cl)cc1 (stereo not given)	-12%	-14%
S=C(NCCC(c1ccccc1)c1ccccc1)Nc1ccc(Cl)cc1	?	25µM*
CC1=C(C(=O)c2ccccc2)C(c2cn(-c3ccccc3)nc2-c2ccc(Cl)cc2)NC(=S)N1 (stereo not given)	16µM*	7.9µM*
C=CCNC(=S)N/N=C/c1ccc(-c2cc(Cl)ccc2Cl)o1	-7%	?
OC[C@@H]1O[C@@H](N2CCN([C@@H]3O[C@@H](CO)[C@@H](O)[C@H](O)[C@H]3O)CC2)[C@@H](O)[C@H](O)[C@H]1O	1%[11.4 µM]	1%[11.4 µM]
OC(CN1CCNCC1)Cn1c2ccc(Br)cc2c2cc(Br)ccc21 (stereo not given)	2%	50%
SMILES	12-hLO inh	15-hLO-2 inh
COC(=O)C1=C(C(=O)OC)[C@@H]2N(C)c3ccccc3[C@@]23C[C@@H](CO)N(C(=O)c2cc(C)oc2C)C3=N1	0%[11.4 µM]	/
CSC(=NC1CCCCC1)NS(=O)(=O)c1ccccc1	7%	1%
Cc1ccccc1CNc1ncnc2c1ncn2[C@@H]1O[C@@H](CO)[C@H](O)[C@@H]1O	-4%	9%
Cc1cc(-c2ccc(N=Nc3ccc4c(S(=O)(=O)O)cc(S(=O)(=O)O)c(N)c4c3O)c(C)c2)ccc1N=Nc1ccc2c(S(=O)(=O)O)cc(S(=O)(=O)O)c(N)c2c1O	0%	20µM*
O=C(NC(=S)N1CCOCC1)C12CC3CCC(CC(C3)C1)C2	-5%	/
Cc1cccc(C)c1-n1c(C)cc(/C=N/NC(N)=S)c1C	?	20µM*
CC12CC3CC(C)(C1)CC(C(=O)NC(=S)N1CCCCC1)(C3)C2	16µM*	?
C=CC(C)n1c(Br)nc2c1c(=O)[nH]c(=O)n2C (stereo not given)	-1%	-2%
O=C(COc1ccc(Cl)cc1Cl)NC(=S)N1CCCc2ccccc21	-15%	?
CC1=NOC(=O)/C1=C/c1ccc(-c2ccc(Cl)cc2)o1	?	7.9µM*
CC(C)=CCNc1ncnc2c1c(C#N)cn2[C@H]1O[C@@H](CO)[C@@H](O)[C@@H]1O	-2%[11.4 µM]	-21%[11.4 µM]
